# Measured values from ChEMBL document CHEMBL3988442, “University of Dundee, Small-Polar-MMV Screening Library” (2021).
# Biological target: Chromo domain-containing protein 1 (Saccharomyces cerevisiae (strain ATCC 204508 / S288c) (Baker's yeast)) (UniProt P32657)
# Experiment: ScCHD-1 Enzyme Inhibition Assay
# Format: functional
# Set-up: scale not given: in the data most compounds retested in dose-response had high values
# Conditions: 30 µM
# Chromo domain-containing protein 1 (Saccharomyces cerevisiae (strain ATCC 204508 / S288c) (Baker's yeast)), sequence (P32657 whole entry, the tested form may be a part): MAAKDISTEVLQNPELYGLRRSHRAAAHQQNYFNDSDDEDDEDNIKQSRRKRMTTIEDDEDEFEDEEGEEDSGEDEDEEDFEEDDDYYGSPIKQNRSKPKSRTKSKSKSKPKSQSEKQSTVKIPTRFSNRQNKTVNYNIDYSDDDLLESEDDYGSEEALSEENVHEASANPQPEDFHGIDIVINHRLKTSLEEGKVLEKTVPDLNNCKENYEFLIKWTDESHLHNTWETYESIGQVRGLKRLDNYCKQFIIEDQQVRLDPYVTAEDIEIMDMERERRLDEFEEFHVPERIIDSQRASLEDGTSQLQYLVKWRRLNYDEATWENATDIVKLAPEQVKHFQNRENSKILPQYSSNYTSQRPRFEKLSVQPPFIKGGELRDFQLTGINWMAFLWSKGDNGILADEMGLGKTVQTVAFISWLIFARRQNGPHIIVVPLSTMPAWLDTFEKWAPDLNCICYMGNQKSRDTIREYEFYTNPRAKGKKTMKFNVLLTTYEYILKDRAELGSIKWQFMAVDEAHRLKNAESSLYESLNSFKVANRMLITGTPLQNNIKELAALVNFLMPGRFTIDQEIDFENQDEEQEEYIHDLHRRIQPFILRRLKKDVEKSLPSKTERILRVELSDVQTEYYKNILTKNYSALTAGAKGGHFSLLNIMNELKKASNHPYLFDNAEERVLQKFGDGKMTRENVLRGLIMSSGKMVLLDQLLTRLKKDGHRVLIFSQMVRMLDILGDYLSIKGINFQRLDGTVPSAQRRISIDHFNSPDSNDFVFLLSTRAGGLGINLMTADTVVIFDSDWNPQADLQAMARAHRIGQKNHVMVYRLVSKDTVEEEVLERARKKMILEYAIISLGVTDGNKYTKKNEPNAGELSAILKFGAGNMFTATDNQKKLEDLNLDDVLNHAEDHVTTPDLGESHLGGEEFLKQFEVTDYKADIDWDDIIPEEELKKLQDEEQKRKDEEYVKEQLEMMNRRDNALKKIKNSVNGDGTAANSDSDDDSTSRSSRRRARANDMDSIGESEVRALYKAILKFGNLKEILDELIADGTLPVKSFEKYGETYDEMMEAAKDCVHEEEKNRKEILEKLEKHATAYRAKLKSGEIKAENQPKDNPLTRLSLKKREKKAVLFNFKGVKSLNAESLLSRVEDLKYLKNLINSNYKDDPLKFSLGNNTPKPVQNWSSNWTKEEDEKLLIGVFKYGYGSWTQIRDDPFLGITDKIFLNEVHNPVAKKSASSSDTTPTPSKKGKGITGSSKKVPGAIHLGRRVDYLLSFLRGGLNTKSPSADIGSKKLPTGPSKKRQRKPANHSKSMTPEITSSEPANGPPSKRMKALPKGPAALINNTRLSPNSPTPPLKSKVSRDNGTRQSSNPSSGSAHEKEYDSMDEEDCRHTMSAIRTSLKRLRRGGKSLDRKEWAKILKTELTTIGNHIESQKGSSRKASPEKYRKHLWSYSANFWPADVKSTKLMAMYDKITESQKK
row,SMILES,Percent Effect [%]
1,c1cnn(CC2CCCCN2Cc2cn3ccsc3n2)c1 (stereo not given),-1.18
2,CN(Cc1nnc(-c2ccco2)o1)C1CCCN(c2cccnn2)C1 (stereo not given),1.33
3,O=C(NCCn1nc2ccccn2c1=O)c1cccc2[nH]ncc12,-8.5
4,Cc1nc(CN2CCCC(CCc3c(F)cccc3F)C2)c[nH]1 (stereo not given),96.9
5,CC(C)CN1C[C@@H]2CN(C(=O)[C@H]3CCCO3)C[C@@H]2C1=O,-5.7
6,CC(NC(=O)NCCCn1cncn1)c1ccccc1Cl (stereo not given),-11
7,Cc1[nH]ccc1C(=O)N1CCCC(c2nccn2Cc2cscn2)C1 (stereo not given),-3.33
8,CCn1cc2c(n1)C(COC)CN(Cc1ccccn1)C2 (stereo not given),-3.98
9,O=C1CCCc2nccc(-c3ccccc3)c21,-16.7
10,c1ccc(OCc2nnc3n2CCN(CC2CCOCC2)C3)nc1,-2.56
11,CN(C)CC1CN(Cc2ccsc2)Cc2nccn2C1 (stereo not given),6.09
12,CCOc1c(Cl)cccc1NCc1cc(C)on1,-1.3
13,O=C(NCc1cc[nH]n1)NCC(c1ccc(F)cc1)N1CCOCC1 (stereo not given),-7.47
14,CCc1nccn1C1CCCN(C(=O)c2csc(NC(C)=O)n2)C1 (stereo not given),-7.02
15,Cc1ccc(C(=O)N2CCC3(CC2)CCN(CCN(C)C)C3=O)cn1,-6.63
16,Cc1ccc(C(=O)N2CCN(Cc3ccsc3)CC2)n1C,-6.68
17,CS(=O)(=O)NCc1cc2n(n1)CCCN(Cc1cccc(C#N)c1)C2,88
18,O=C(NCC1CC1)C1CCC2(CCN(C(=O)c3ccccn3)CC2)O1 (stereo not given),-4.71
19,O=C(NCc1cc[nH]n1)N(CCCO)C1CCc2ccccc21 (stereo not given),-7.56
20,CCC(NC(=O)CC(F)(F)F)c1ccccc1OCC(=O)N1CCCC1 (stereo not given),-2.48

row,SMILES,Percent Effect [%]
1,CNC(=O)c1cccnc1Oc1ccccc1,-9.58
2,O=C(CSc1ccc(F)c(F)c1)NS(=O)(=O)c1ccc2c(c1)OCCO2,-1.38
3,CCSCCC(=O)NS(=O)(=O)c1ccc2c(c1)OCCO2,-1.85
4,CC1CCCCN1Cc1ccc(-c2ccccc2C(=O)O)cc1 (stereo not given),-21.8
5,Cc1noc(C)c1C(=O)N1CC[C@H]2C[C@@H](c3nccs3)O[C@@H]2C1,-3.15
6,Cn1ccc(CN2CCC(NC(=O)Cc3ccccc3)CC2)cc1=O,-3.86
7,O=S(=O)(c1ccccc1)N1CCCCC1c1cc[nH]n1 (stereo not given),-28
8,COCCN(C)C[C@@H]1CCC[C@@H]2CN(c3cc(OC)ncn3)C[C@@H]21,0.558
9,CC(C)NC(=O)N1CCN(Cc2ccccn2)CC2(CC(=O)N(C)C2)C1 (stereo not given),-7.79
10,CCn1nc(C)c(CCNC(=O)C2CCCN(C(=O)N(C)C)C2)c1C (stereo not given),-3.32
11,Cc1cccc(C(=O)N2CCCN(Cc3cnn(C)c3)CC2)n1,-3.37
12,COCCC(=O)N1CCn2c(COCC3CC3)cnc2C1C (stereo not given),-2.88
13,c1ccc(CNC2CCc3ncnn3C2)nc1 (stereo not given),-2.61
14,COCCOc1cccc(C(=O)N2CCCC(n3ccnc3C)C2)c1 (stereo not given),-12.3
15,CC(C)N(Cc1nc2c(cnn2C)c(=O)[nH]1)c1ccccc1,-3.23
16,Cc1nc(CN2CCCC(CCc3ccc(F)cc3F)C2)c[nH]1 (stereo not given),-1.62
17,COCC(C)N(C)C(=O)c1nc(S(C)(=O)=O)n2ccccc12 (stereo not given),-0.536
18,Cc1ccccc1N1CC2(CCN(S(=O)(=O)c3cccs3)C2)CC1=O (stereo not given),-9.98
19,Cc1ccc(CN2CCCn3c(nc(Cn4cncn4)cc3=O)C2)s1,-1.68
20,Cc1ccc2oc(C(=O)N3CCc4nnc(N(C)C)cc4C3)cc2n1,-10.7
